# Results as given in PubChem BioAssay AID686979 (National Center for Advancing Translational Sciences (NCATS), 2013).
# The campaign covered roughly 420,000 compounds. About 50,000 (12%) were called active. About 26% were inconclusive and are not listed. Calls follow the shape of the dose curve; as a rule, active = well fitted inhibition curve with a large enough effect; inconclusive = small, poorly fitted or top-dose-only effect; inactive = flat fitted curve, though single readings scatter. The entries come from a sample that favours actives as a whole. Entries that show only a call come without a potency.
# Test: qHTS for Inhibitors of human tyrosyl-DNA phosphodiesterase 1 (TDP1): qHTS in cells in presence of CPT; also: nearly all actives have a fitted effect of over 55% in size
# Conditions: chicken DT40 Tdp1-/-;hTDP1 cells + 20 nM CPT, ATP luminescence, 48 h; series mostly up to 46.2 µM
# How it was run: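 Cell growth measured by CellTiter-Glo luminescence after a minimum 48 h, 37 C compound exposure with 20 nM CPT in Tdp1-knockout DT40 cells stably expressing hTDP1, seeded 400/well; qHTS titration format.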
# Potency is read from the fitted curve at half-maximal effect.
SMILES,Potency,"activity change, negative = growth inhibition"
CSc1n[nH]c(-c2ccco2)n1,inactive,
Cc1noc(C)c1-c1ccc(C(=O)NCc2ccncc2)c2occc12,9.2 µM (active),
CC1CCCCC1NC(=O)CN1CCC(O)(c2ccc3c(c2)OCO3)CC1 (stereo not drawn),inactive,
S=C(Nc1ccc(Br)cc1Cl)N1CCC2(CC1)OCCO2,inactive,
Cc1ccc(S(=O)(=O)n2cccc2CO)cc1,inactive,
Nn1c(Cc2cccc3ccccc23)nnc1SCC(=O)N1CC(=O)Nc2ccccc21,inactive,
CC(=O)c1ccc(Cc2ncc(C(F)(F)F)cc2Cl)s1,inactive,
COc1ccccc1C(=O)N(C1=NC(C)CS1)c1ccc(Cl)cc1 (stereo not drawn),inactive,
O=C(Cc1ccc(Br)cc1)NCCc1ccccc1,inactive,
O=C(NCC(O)c1nc2ccccc2[nH]1)c1ccc(Br)cc1 (stereo not drawn),inactive,
Cc1ccsc1C(=O)OCC(=O)NCCc1ccccc1,inactive,
CCc1ccc(NC(=O)N2CCc3ccccc3C2)cc1,inactive,
COC(=O)c1sc(-c2ccc(C(C)(C)C)cc2)cc1NC(=O)/C=C/C(=O)O,4.61 µM (active),
Cc1c(C#N)c(NC(=O)c2ccccc2)n(Cc2ccccc2)c1C,inactive,
CN(Cc1nc2ccccc2s1)C(=O)c1ccc(F)cc1,inactive,
CCOC(=O)c1cccc(NC(=O)CCc2c(C)nc3ncnn3c2C)c1,inactive,
Cc1csc2nc(COC(=O)c3cccc(N(C)C)c3)cc(=O)n12,inactive,
COc1cc(NC(=S)NCc2ccco2)c(OC)cc1Cl,inactive,
CSc1ccccc1OCc1cc(C(=O)N2C[C@H]3CC[C@H]2C3)no1,inactive,
COc1ccc(NC(=O)CNC(=O)Cn2ccc3ccccc3c2=O)c(OC)c1,inactive,
Cc1c(CN2CCC(n3nccc3NC(=O)CCc3ccccc3)CC2)cnn1C,inactive,
O=C(COC(=O)COc1cccc(F)c1)NCC1CCCCC1,inactive,
Cc1cccc(NC(=O)C2CC(=O)OC23CCCC3)c1 (stereo not drawn),inactive,

SMILES,Potency,"activity change, negative = growth inhibition"
C[C@@H]1CN([C@@H](C)CO)S(=O)(=O)c2ccc(C#Cc3cccc(F)c3)cc2O[C@H]1CN(C)S(=O)(=O)c1cn(C)cn1,18.4 µM (active),
O=C1NC(=O)C(CCc2ccccc2)(c2ccccc2)N1 (stereo not drawn),inactive,
CCN(CC(=O)Nc1ccc2c(c1)OCCO2)Cc1cc(=O)oc2cc(C)c(C)cc12,inactive,
O=C(N/N=C/c1cc2c(cc1Br)OCO2)C1COc2ccccc2O1 (stereo not drawn),inactive,
COc1ccc(C(=O)NCCSc2ccccc2C)cc1,inactive,
CCOC(=O)CSC1=C(C#N)C(c2sccc2C)CC(=O)N1 (stereo not drawn),3.55 µM (active),
CCOc1ccc(C2C3=C(CCCC3=O)N(CC(=O)O)C3=C2C(=O)CCC3)cc1,inactive,
COc1cc(NC(=O)CCn2nc(C)cc2C)cc(OC)c1OC,inactive,
CC(=O)Nc1ccc(Nc2c3ccccc3nc3ccccc23)cc1,0.326 µM (active),
COc1ccc2[nH]c3nc(SCC(=O)NC4CC4)nnc3c2c1,inactive,
CC(OC(=O)CNC(=O)c1ccc(Cl)c([N+](=O)[O-])c1)C(=O)NCc1ccco1 (stereo not drawn),inactive,
Cc1[nH]c2ccccc2c1C(=O)C(C)Sc1nnc(C2CC2)o1 (stereo not drawn),inactive,
CC(=O)NC(CC(=O)Nc1nc(-c2ccccc2)c(C(C)=O)s1)c1ccccc1 (stereo not drawn),inactive,
COc1ccc(C(C#N)=C2C=CC(=NO)c3ccccc32)cc1,1.3 µM (active),
CCCCCN(C(=O)CCC(=O)OCC(=O)NC1CCC(C)CC1)c1c(N)n(CCCC)c(=O)[nH]c1=O (stereo not drawn),inactive,
Nc1nonc1-n1nnc(C(=O)N/N=C/c2cc(Br)ccc2O)c1CSC1=NCCS1,5.8 µM (active),
Cc1ccc2cccc(NC(=O)C(C)Oc3ccc(C)c(C)c3)c2n1 (stereo not drawn),20.6 µM (active),
Brc1cc(/C=N/n2cnnc2)oc1Br,inactive,
CC[C@]1(C(=O)OC)[C@H]2C(=O)N(C)C(=O)[C@H]2[C@H]2CN(C)C(=NCc3ccccc3)N21,inactive,
Cc1ccc(/C=N/NC(=O)C(NC(=O)c2ccccc2)c2n[nH]c(=O)c3ccccc23)cc1 (stereo not drawn),inactive,
C=C1c2cccc(OC)c2O[C@H](C(=O)OCC)[C@@H]1CCCCCC,inactive,
O=C(O)c1cc(Cl)c(Cl)cc1C(=O)Nc1cccc2ncccc12,inactive,
COc1cc2c(cc1NC(=O)COC(=O)/C=C/c1ccccc1)oc1ccccc12,20.6 µM (active),

SMILES,Potency,"activity change, negative = growth inhibition"
CCOC(=O)c1c(NC(=O)c2cc(CC)on2)sc(C(C)=O)c1C,inactive,
CC[C@@H]1CCCCc2ccccc2[C@@H](C(=O)C[C@H](O)CC(C)=O)OC1=O,inactive,
CCS(=O)(=O)N1CCC(n2c(C)nc3cccnc32)CC1,inactive,
Cc1nnc(CN(C)Cc2cn[nH]c2-c2ccc(-c3ccccc3)cc2)o1,inactive,
S=c1[nH]nc(-c2ccco2)n1/N=C/c1ccccc1,inactive,
Cc1ccc2nc(C)c3c(c2c1)N(c1ccccc1)CC3,11.6 µM (active),
O=C(CCc1ccccc1)Nc1ccc(NC(=O)C2CCCCC2)nc1,inactive,
COCC(C)NS(=O)(=O)c1ccc(N2CCCCS2(=O)=O)cc1 (stereo not drawn),inactive,
Cc1[nH]c2c(C(=O)NCC3Cc4cccc(-c5cccnc5)c4O3)cccc2c1C (stereo not drawn),,-3.45% [at 9.04 µM] (inactive)
Cc1ccc(-n2c(SCC(=O)NCCC3=CCCCC3)nc3n[nH]c(C)c3c2=N)cc1Cl,11.6 µM (active),
CCc1nn(CC(=O)N2CCN(c3cc(C)ccc3C)CC2)c(=O)c2cc3occc3n12,inactive,
COc1cccc(/C=N\Nc2nncc(-c3ccccc3)n2)c1,inactive,
O=C(O)c1cc(S(=O)(=O)N(Cc2ccccc2)c2ccccc2)ccc1Cl,inactive,
CN1CCN(/N=C/c2ccc(C#N)cc2)CC1,inactive,
COc1ccc(OCC(=O)NNC(=O)c2cccc(C)c2)cc1,inactive,
CN(CC(=O)Nc1c(Cl)cccc1Cl)C(=O)CC1OC(=O)c2ccccc21 (stereo not drawn),inactive,
CN(C)c1ccc(/C=N/NC(=O)c2ccc(Cn3cc(Br)cn3)o2)cc1,inactive,
COc1ccccc1N1CCN(C(CNC(=O)C(=O)NCc2ccc(C)cc2)c2cccnc2)CC1 (stereo not drawn),4.61 µM (active),
Cn1cc(CNC(=O)c2ccc(OC3CCN(Cc4ccccn4)CC3)cc2)cn1,inactive,
O=C1/C(=C/c2ccc(F)cc2)SC(=S)N1CCCC(=O)N1CCCCC1CCO (stereo not drawn),16.4 µM (active),
Cc1nn(C)c(C)c1S(=O)(=O)N1CCc2ccccc21,inactive,
C/C(=C/c1ccccc1)C(=O)N1CCN(c2ccccc2)CC1,inactive,
